Source: PubChem BioAssay AID559 (PCMD, 2006)
In all, about 62,000 compounds went through this assay and about 100 (0.2%) were called active. The sample as a whole holds a higher share of actives than the screen did. Values without a mark were called inactive. No stated cut-off is given here; in the data, active means inhibition above about 20%; inactive means the rest.

Molecular target: DNA-directed RNA polymerase subunit beta (Escherichia coli (strain K12)) (UniProt P0A8V2)
Test: E. coli RNAP inhibitors, biochemical (AID 559);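 further: 0% = enzyme without compound and 100% = no enzyme blank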
Settings: fluorescence transcription assay, active compounds read high,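 tested at 10 µM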

DNA-directed RNA polymerase subunit beta (Escherichia coli (strain K12)), sequence (P0A8V2 whole entry, looked up): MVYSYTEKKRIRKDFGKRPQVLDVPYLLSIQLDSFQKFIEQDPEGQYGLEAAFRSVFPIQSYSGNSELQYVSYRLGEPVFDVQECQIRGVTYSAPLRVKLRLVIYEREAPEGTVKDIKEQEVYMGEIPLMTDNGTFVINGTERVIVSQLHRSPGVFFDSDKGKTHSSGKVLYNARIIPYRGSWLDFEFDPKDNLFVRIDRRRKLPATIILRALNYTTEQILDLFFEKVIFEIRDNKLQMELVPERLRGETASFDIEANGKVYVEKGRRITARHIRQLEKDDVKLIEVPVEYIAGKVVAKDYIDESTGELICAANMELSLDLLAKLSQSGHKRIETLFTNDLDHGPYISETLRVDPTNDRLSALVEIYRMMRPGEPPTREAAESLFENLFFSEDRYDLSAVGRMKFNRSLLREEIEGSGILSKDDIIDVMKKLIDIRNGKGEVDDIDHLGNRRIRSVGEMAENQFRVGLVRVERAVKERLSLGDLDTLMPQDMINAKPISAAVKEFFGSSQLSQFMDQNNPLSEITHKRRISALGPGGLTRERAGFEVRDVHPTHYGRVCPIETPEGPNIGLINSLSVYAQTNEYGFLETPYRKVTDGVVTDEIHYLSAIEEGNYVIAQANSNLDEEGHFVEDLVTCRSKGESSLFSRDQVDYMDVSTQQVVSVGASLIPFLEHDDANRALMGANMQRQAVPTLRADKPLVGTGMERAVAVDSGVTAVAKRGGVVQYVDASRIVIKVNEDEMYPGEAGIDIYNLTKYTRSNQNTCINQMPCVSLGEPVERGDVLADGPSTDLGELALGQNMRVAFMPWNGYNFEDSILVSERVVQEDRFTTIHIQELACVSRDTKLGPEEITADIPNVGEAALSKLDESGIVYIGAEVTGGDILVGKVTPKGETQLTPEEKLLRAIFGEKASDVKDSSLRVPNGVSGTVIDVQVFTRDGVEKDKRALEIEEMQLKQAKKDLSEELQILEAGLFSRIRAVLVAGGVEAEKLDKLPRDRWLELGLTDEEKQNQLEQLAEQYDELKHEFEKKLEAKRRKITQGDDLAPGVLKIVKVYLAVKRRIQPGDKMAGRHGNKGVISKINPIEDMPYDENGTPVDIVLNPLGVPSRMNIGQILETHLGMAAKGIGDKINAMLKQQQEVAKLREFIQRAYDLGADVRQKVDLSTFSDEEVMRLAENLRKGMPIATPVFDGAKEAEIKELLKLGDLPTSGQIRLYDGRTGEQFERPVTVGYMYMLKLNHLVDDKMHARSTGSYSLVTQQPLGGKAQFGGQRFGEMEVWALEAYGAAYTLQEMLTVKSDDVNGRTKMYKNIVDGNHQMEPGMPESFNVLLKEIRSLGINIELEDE

SMILES	inhibition
CCOc1cc(-c2nc3cc(C)ccn3c2NCC2CCCO2)ccc1O (stereo unspecified)	6.06%
COCCCN(C(=O)Cn1ncc2c(=O)oc3ccc(C)cc3c21)C(C)c1ccncc1 (stereo unspecified)	5.04%
Cc1nc(NC(CC(C)C)C(=O)O)c2nc(C)oc2n1 (stereo unspecified)	-1.28%
O=C(Nc1nc2cc3c(cc2s1)OCCO3)c1cccc(S(=O)(=O)N2CCOCC2)c1	-1.12%
CCOC(=O)c1ccc(-c2ccc(C(=O)Nc3cccnc3)o2)cc1	14.4%
CC(=O)c1cccc(NC(=O)N2CCCC2C(=O)NCCC(C)C)c1 (stereo unspecified)	6.83%
COc1ccc(CN2CN(C(C)C)CSC2=S)cc1	0.75%
CCOc1ccc(NS(=O)(=O)c2ccc(OCC(=O)NCCCOC)cc2)cc1	0.48%
O=C(CNS(=O)(=O)c1cccc(C(F)(F)F)c1)Nc1ccccc1F	12.6%
Cc1ccc(NC(=O)CN(C)S(=O)(=O)c2cnc[nH]2)cc1C	6.13%
CC(C)OC(=O)CN1C(=O)c2ccccc2C1=O	8.17%
CCCCCCn1c(SCC(=O)c2ccccc2)nc2c1c(=O)[nH]c(=O)n2C	-4.3%
CC1CCN(Cc2nc3c(c(=O)n(C)c(=O)n3C)n2Cc2cccc3ccccc23)CC1	11.8%
O=C(NCC1CCCO1)C(C(=O)c1ccccc1)n1cc(Cl)ccc1=O (stereo unspecified)	-2.02%
CCOC(=O)c1ccc(NC(=O)CSc2ncccn2)cc1	18.1%
CC(=O)Nc1cccc2c1[n+]([O-])c(C)c(C)[n+]2[O-]	-3.37%
Clc1ccc(C2CC(c3cccs3)n3ncnc3N2)cc1Cl (stereo unspecified)	3.31%
COc1ccccc1-c1c(C)nn2c(C)c(C(C)=O)cnc12	1.22%
Cn1c(=O)n(C)c(=O)n(CC(=O)N2CCCCC2)c1=O	5.37%

SMILES	inhibition
COc1ccc(OC)c(NC(=O)CC(Cc2ccccc2OC)C(=O)O)c1 (stereo unspecified)	4.42%
Cn1c2c(c(=O)n(C)c1=O)C1c3ccccc3OCC1C(C)(C)O2 (stereo unspecified)	11.7%
Cn1c(=O)n(C)c2cc(S(=O)(=O)N3CCCc4ccccc43)ccc21	0.45%
O=C(CSc1n[nH]c(-c2cccnc2)n1)Nc1ccnc2ccccc12	11.1%
CC(C)N(C(=O)Cn1c(SCC(=O)N2CCN(c3ccccc3)CC2)nc2ccccc21)C(C)C	5.85%
Cc1ccc(NC(=O)c2cc(-c3ccc(C)o3)nc3ccccc23)nc1	2.57%
Cc1ccc(O)c(NC(=O)COc2cc(C)ccc2C)c1	4.28%
O=C1c2oc3ccc(Br)cc3c(=O)c2C(c2cccc(F)c2)N1CCO (stereo unspecified)	2.5%
O=C(Cn1nc(C(F)(F)F)c2c1CCC2)NCc1ccc(F)cc1	-0.7%
COc1cc(OC)cc(-c2nc3nc(C)c(CCC(=O)NCc4ccco4)c(C)n3n2)c1	0.61%
CCNc1nc(N)nc(Oc2ccc(OCC)nn2)n1	16.5%
CC(C)NS(=O)(=O)c1ccc(NC(=O)c2cccnc2)cc1	4.79%
C=CCOC(=O)C1=C(C)OC(N)=C(C#N)C1c1ccc(F)cc1 (stereo unspecified)	0.25%
Cc1csc(NC(=O)CN2CCCCCC2)n1	10.6%
CC(c1ccccc1)n1c(NCCCn2ccnc2)nc2c1c(=O)[nH]c(=O)n2C (stereo unspecified)	6.37%
COC(=O)c1ccc(C2CC(=O)Nc3cc(OC)c(OC)cc32)cc1 (stereo unspecified)	3.45%
CCOC(=O)C1C(=O)C=C(c2ccc(OC)cc2)CC1c1ccco1 (stereo unspecified)	0.68%
O=C(c1ccc2c(c1)N(Cc1ccc(F)cc1)C(=O)CS2)N1CCOCC1	-0.9%
Cc1cc2c(=O)n(C)c(SCC(=O)c3cc4ccccc4o3)nc2s1	20.9% (active)

SMILES	inhibition
O=C(NC1CCCCC1)n1c(=O)oc2cc(S(=O)(=O)N3CCCCC3)ccc21	5.56%
Cn1cccc1C(=O)NC(=O)COC(=O)Cc1coc2ccc3ccccc3c12	4.62%
CC(C)(C)c1ccc(C(=O)CSc2ncn[nH]2)cc1	5.03%
CN(CC(=O)NC1CCCCC1)S(=O)(=O)c1cccc2cccnc12	1.4%
COc1cccc2sc(Nc3nc(C)c(C(C)=O)s3)nc12	-0.4%
Cc1ccc(CC2CC(=O)N(c3ccc4c(c3)OCCO4)C2=O)cc1 (stereo unspecified)	7.6%
CC(C)Cc1cc(C(=O)NCCc2ccccc2)no1	-0.72%
Cc1cc(C)n(C(=O)c2ccc(S(=O)(=O)N3CCCC3)cc2)n1	-6.35%
Cc1ccccc1C(=O)Nc1cccc(-c2nnc(SCC(=O)O)n2C)c1	12.2%
CCOCCCNS(=O)(=O)Cc1ccccc1	8.39%
Cc1nc2c(-c3ccccc3)c(C)[nH]n2c(=O)c1Cl	0.3%
Cn1c(=O)[nH]c(=O)c2c1nc(N1CCN(CCO)CC1)n2CCSc1nc2ccccc2s1	7.67%
CCCCOC(=O)NCN1C(=O)C2C3C=CC(C3)C2C1=O (stereo unspecified)	0.68%
CC(C)c1nc(-c2ccccn2)no1	4.3%
CCOC(=O)c1c(CN2CCOCC2)n(-c2ccccc2)c2ccc(O)cc12	9.89%
CC(C)C(c1nnnn1Cc1ccccc1)N1CCC(C(N)=O)CC1 (stereo unspecified)	9.07%
COc1cc(C2C3C(=O)N(c4ccccc4)C(=O)C3ON2c2ccccc2)ccc1O (stereo unspecified)	6.83%
C=C(Br)CN1CCN(CC(=C)Br)CC1	5.48%
